High-throughput results (PubChem)
Shiga toxin inh: blocks Shiga toxin action in Vero cells; Vero cells, Shiga toxin protein synthesis inhibition reporter; inhibition, % at 38.7 µM; actives 9.2% (n = 290,000); in the data active = inhibition mostly above about 28%, no sharp cut-off; inactive = mostly below about 43%
Pf growth 96h: P. falciparum growth inhibition at 96 hours; Potency, µM (top dose mostly 28.7 µM), most hits filed as inhibitors; actives 6.9% (n = 320,000); AID 504834; P. falciparum luciferase reporter growth, 96 h
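Two-generation exposure (96 h) targets delayed-death phenotype. Reporter parasites carrying integrated firefly luciferase, in red cells at 2% hematocrit and 0.05% parasitemia final, kept at 37 C, 5% CO2; luminescence loss indicates inhibition.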
Pf growth 48h: inhibits P. falciparum growth in the first generation, 48 h. P. falciparum luciferase growth in erythrocytes, 48 h. Potency, µM (titrated, usually from 28.7 µM), usual class: inhibitors. actives 5.9% (n = 310,000). AID 504832
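First compound was added to culture medium, then infected red cells at 0.1% parasitemia and 2% hematocrit (final). After incubation at 37 C under 5% CO2, luciferase detection reagent was dispensed and light output recorded.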
CHX counter-1: counter-screen for Shiga toxin inhibitors: cycloheximide protein synthesis inhibition; cell reporter, cycloheximide protein synthesis inhibition counterscreen; max response, %; actives 12% (n = 300,000); in the data active = max response mostly above about 13%, no sharp cut-off; inactive = mostly below about 14%; also: read at 38.3 µM for the half of the compounds with a filed dose
HCV inh: HCV inhibition | Huh7.5.1 HCVcc-Cre infection, luciferase reporter, 44 h | Potency, µM (series often up to 41.8 µM), most hits filed as inhibitors | actives 3.4% (n = 340,000)
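Cells (1,000/well) were plated 4 h before compound, then infected with HCVcc-Cre virus (~0.5 moi). After 44 h further culture, infection was read as luciferase luminescence following a 15 min substrate incubation at room temperature.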
HCMV inh: inhibitors of human cytomegalovirus; HFF cells, HCMV-luciferase reporter, 72 h; active compounds read low; activity change, negative = inhibition, % at 57.5 µM; actives 4.5% (n = 410,000); in the data active = activity change below about -60%; inconclusive = no clear call, values can overlap the other calls; inactive = above about -39%
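Steps: HFFs plated, 16 h 37C; compounds added; HCMV-luciferase added to MOI 1 PFU/cell; 72 h 37C; OneGlo reagent, 5 min room temperature; luminescence read, normalized to controls.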
CHX counter-2: counter-screen for Shiga toxin inhibitors: cycloheximide protein synthesis block; shares compounds with Shiga toxin inh; Cycloheximide counterscreen, protein synthesis reporter, Shiga toxin assay; Potency, µM (series often up to 38.3 µM), usual class: activators; actives 3% (n = 510); calls by dose curve
Numbers stand for hits; . = inactive; ? = inconclusive; / = no result shown; [ ] = dose if it differs, or a comment. The list is not random: actives were taken first. Their share in the collection is about 21%. Unless noted, calls follow the shape of the dose curve; as a rule, active = well fitted inhibition curve with a large enough effect; inconclusive = small, poorly fitted or top-dose-only effect, or another doubt; inactive = no such curve, though single readings can be large or run the other way.

SMILES	Shiga toxin inh	Pf growth 96h	Pf growth 48h	CHX counter-1	HCV inh	HCMV inh	CHX counter-2
Cc1cccc(CCNC(=O)c2cnc3c(C)cccn3c2=O)c1	/	/	/	/	/	.	/
O=C(c1ccco1)N1CCN(C(=O)c2cc(-c3ccccn3)nc3ccc(Cl)cc23)CC1	32	.	?	.	.	.	.
CCOc1ccc(S(=O)(=O)Nc2ccc(C(=O)NCCCN3CCOCC3)cc2)cc1	/	.	.	/	?	.	/
Cn1cnnc1SCC(=O)N/N=C/c1ccc(OCC(N)=O)cc1	.	.	.	.	.	.	/
C=CCn1c(-c2ccc(C)cc2)nc2ccccc21	.	.	/	.	?	.	/
COc1cccc(C(=O)NNC(=O)C2CC(C)=C(C)CC2C(=O)O)c1 (stereo not given)	37	.	.	.	.	.	.
Cc1oc(-c2ccccc2)nc1C(=O)OCC(=O)NCc1ccccc1	/	.	.	/	.	.	/
COC(=O)c1c(SCC(=O)Nc2ccccc2OC)[nH]c2ccccc2c1=O	/	/	/	/	/	.	/
Cc1ccc(CNc2nc(-c3ccco3)nn2S(C)(=O)=O)cc1	/	/	/	/	/	.	/
O=C(/C=C/c1ccccc1)NCCc1ccc2c(c1)OCCO2	36	.	.	.	.	.	.
COc1ccccc1C(=O)Nc1ccnn1C1CCN(C(C)CSC)CC1 (stereo not given)	.	?	.	.	.	.	/
COCCCNC(=O)c1cc2c(-c3cccc(OC)c3)nn(C)c2s1	.	?	.	.	.	.	/
O=C(CN(c1cccc(Cl)c1)S(=O)(=O)c1ccc(Cl)cc1)NCc1ccccn1	.	?	?	.	?	.	/
Nc1nonc1C(=O)NCCNC(=O)c1ccc(Cl)cc1	.	?	.	.	.	.	/
O=C(NCCN1C(=O)S/C(=C\c2ccc(Cl)cc2)C1=O)c1ccc(F)c(S(=O)(=O)N2CCOCC2)c1	33	?	.	.	?	.	?
CC(C)CC1=C/C(=C/c2ccc(-c3ccccc3)o2)C(=O)O1	40	?	?	.	.	.	.
CCOC(=O)N1CCC(NC(=O)Cc2ccccc2)CC1	.	.	.	.	.	.	/
CC1CCN(C(=O)CNC(=O)CNC(=O)Cc2ccccc2)CC1	.	?	.	.	.	.	/
NS(=O)(=O)c1cccc(NC(=O)CC23CC4CC(C2)CC(CC(=O)Nc2cccc(S(N)(=O)=O)c2)(C4)C3)c1	.	.	?	.	.	.	/
O=C(O)C1CCCCC1C(=O)Nc1ccc(-c2ccccc2)cc1 (stereo not given)	53	.	.	.	.	.	.
Cc1ccc(-c2nnn(CC(=O)N(Cc3cccs3)C(C(=O)NC(C)(C)C)c3ccc(C)o3)n2)o1 (stereo not given)	.	/	.	.	?	.	/
COc1ccc(N(CC(=O)Nc2ccc(Cl)cc2)S(=O)(=O)c2c(C)n[nH]c2C)cc1	24	.	?	.	.	?	.
Cc1cccn2cc(-c3cccc(S(=O)(=O)N4CC(C)OC(C)C4)c3)nc12 (stereo not given)	28	?	.	.	.	.	.
COCCCNC(=O)c1cn(C)c(=O)c2c1c1ccccc1n2C	33	.	.	.	.	.	.
CC(C)(C)C(=O)Cn1ncc(N2CCOCC2)c(Br)c1=O	26	.	.	.	.	.	.
SMILES	Shiga toxin inh	Pf growth 96h	Pf growth 48h	CHX counter-1	HCV inh	HCMV inh	CHX counter-2
O=C(NCC(=O)N1CCN(c2ccccn2)CC1)c1ccc(Br)o1	36	.	.	.	.	.	.
CCOc1ccccc1-c1nnc2n1N=C(c1ccccc1OC)CS2	.	/	/	.	/	/	/
COc1ccc(C2Nc3ccccc3C(=O)N2NC(C)=O)cc1OC (stereo not given)	.	.	.	.	.	.	/
CC(C(=O)Nc1ncccn1)(c1ccccc1)c1ccccc1	.	?	.	.	.	.	/
O=C(c1ccc([N+](=O)[O-])cc1)N1CCc2ccccc2C1	26	.	.	.	.	-68	.
COc1ccc(C(=O)Nc2cccc(C(=O)N3CCN(C)CC3)c2)cc1	37	0.13µM	.	.	.	.	.
O=C(c1ccoc1)N1CCCC(Nc2ccc(F)c(F)c2)C1 (stereo not given)	.	.	.	.	.	.	/
COc1ccc(-c2noc(CCC(=O)NCCc3ccccc3)n2)cc1OC	.	?	?	.	.	.	/
COc1ccc(-c2cc(C)no2)cc1S(=O)(=O)NCCCN(C)Cc1ccccc1	.	.	?	.	?	.	/
Cc1ccc(S(=O)(=O)N2CCC(C(=O)N[C@@H](Cc3ccccc3)C(=O)O)CC2)cc1	34	.	.	.	.	.	.
O=C(c1cc2c(s1)-c1ccccc1OC2)N1CCN(c2ccccc2)CC1	62	.	/	.	.	.	.
O=C(/C=C/c1ccc(S(=O)(=O)NCc2ccco2)cc1)N1CCN(c2ccccc2)CC1	66	3.7µM	?	.	?	?	.
Cc1ccccc1Cn1cnc2c(oc3ccccc32)c1=O	.	.	.	.	.	.	/
O=C(c1ccccn1)c1ccc2ccccc2n1	56	.	.	.	.	.	.
O=C(NCCN1C(=O)S/C(=C\c2ccccc2)C1=O)c1cc(S(=O)(=O)N2CCOCC2)c(Cl)cc1Cl	.	?	?	.	?	.	/
O=C(NC1CCCC1)c1cc(Cl)ccc1[N+](=O)[O-]	27	.	.	.	.	.	.
COc1ccc(-c2nnc3sc(-c4ccccc4OC)nn23)cc1	87	.	.	.	.	.	.
Cc1c(C(=O)Nc2nc3ccccc3[nH]2)oc2ccc(Br)cc12	14	.	.	.	.	.	10µM
Cc1cccc(N2CCN(C(=O)Cc3ccc(Br)cc3)CC2)c1C	66	.	.	.	?	.	?
Cc1cccc(N/C=C/C(=C(C#N)C#N)N(C)C)c1	.	.	.	.	.	.	/
Oc1ccc(C2C[C@H]3CC[C@@H]2C3)cc1O (stereo not given in full)	34	.	.	.	.	?	.
CCCCOC(=O)c1ccc(NC(=S)NC(=O)c2c(Cl)cnn2C)cc1	.	.	.	.	.	.	/
CC(=O)c1ccc(-c2cccc([C@H]3[C@@H]4C=CC[C@@H](C)[C@@H]4C(=O)N3Cc3ccccc3)c2)cc1	36	/	/	.	11µM	.	.
COc1ccc(-c2nnc(SCc3cccc(Cl)c3)o2)cc1	/	/	/	/	/	.	/
Cc1cc(C(=O)N/N=C/c2ccncc2)c2ccccc2n1	.	.	.	.	.	.	/
COc1ccc(N2CCN(Cc3nc4c(c(=O)[nH]c(=O)n4C)n3CC(C)=O)CC2)cc1	30	.	.	.	.	.	.
